Screening results as filed in PubChem BioAssay.
NPYLR7 ag = agonists of mosquito NPYLR7 receptor, primary screen, cell-based, Aedes aegypti, calcium fluorescence, mosquito biting behavior | HEK293T NPYLR7/Galpha15, GCaMP6s calcium fluorescence | activation, % at 10 µM | 270,000 compounds, 0.15% hits | AID 1259423, 2018; in the data active means activation above about 40%;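 further: 0% = vehicle and 100% = reference agonist at the receptor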
mcGAS inh = cyclic GMP-AMP synthase inhibitors, mouse, primary biochemical chemiluminescence; recombinant cGAS, Kinase-Glo ATP depletion luminescence; inhibition, % at 12.5 µM; Q8C6L5; 160,000 compounds, 0.15% hits;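 further: 0% = negative control wells and 100% = reference inhibitor with no enzyme activity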
Target sequence (Q8C6L5 whole entry, looked up): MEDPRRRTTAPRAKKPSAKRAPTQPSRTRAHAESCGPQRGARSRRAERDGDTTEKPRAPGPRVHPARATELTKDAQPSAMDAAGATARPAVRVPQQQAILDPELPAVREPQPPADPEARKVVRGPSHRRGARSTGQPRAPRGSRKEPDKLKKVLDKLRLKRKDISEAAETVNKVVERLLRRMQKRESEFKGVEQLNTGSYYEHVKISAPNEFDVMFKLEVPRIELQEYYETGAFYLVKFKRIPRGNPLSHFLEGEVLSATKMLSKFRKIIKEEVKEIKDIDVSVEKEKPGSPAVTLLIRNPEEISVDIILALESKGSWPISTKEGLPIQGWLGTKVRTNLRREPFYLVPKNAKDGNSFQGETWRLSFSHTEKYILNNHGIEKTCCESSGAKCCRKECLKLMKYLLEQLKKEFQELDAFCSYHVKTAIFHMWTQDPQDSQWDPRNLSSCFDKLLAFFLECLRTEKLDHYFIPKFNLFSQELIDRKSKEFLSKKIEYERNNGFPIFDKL
hcGAS lum = Primary biochemical luminescence assay for human cyclic GMP-AMP synthase inhibitors | 290,000 compounds, 0.081% hits | inhibition, % at 12.5 µM | AID 1259398, 2018 | recombinant h-cGAS, ATP depletion, Kinase-Glo luminescence | Q8N884;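 further: 0% = vehicle reaction and 100% = reaction without DNA for no activity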
* = called active by the depositor. Compounds with a hit are over-represented: about 0.24% of the library has one in this group of screens. Unless noted, no stated cut-off is given here; in the data, active means inhibition above about 40%; inactive means the rest.

`Nc1c(NC(=O)N2CCN(C3CCCC3)CC2)c(-c2ccc(Cl)cc2)nn1-c1ccccc1` gave NPYLR7 ag 5 and hcGAS lum 164*.
Screening COc1ccc(NC(=O)c2ccc(NC(C)C)nc2)cn1 returned NPYLR7 ag 6, mcGAS inh -5 and hcGAS lum -4.
Screening C=CCCC(O)CNc1ccc(-n2nc(OCCOCC)nc2-c2ccccc2C)cc1 (configuration not stated) returned NPYLR7 ag -1, mcGAS inh 0 and hcGAS lum 52*.
Screening C=CCO[C@H]1[C@H](NC(=O)COC)c2ccccc2C12CCN(C(=O)/C=C/c1cc(F)ccc1F)CC2 returned NPYLR7 ag 19, mcGAS inh -10 and hcGAS lum -6.
CCOCCOc1nc(-c2ccccc2C)n(-c2ccc(NC(=O)CCCCl)cc2)n1 was read as NPYLR7 ag -1, mcGAS inh 0 and hcGAS lum 2.
For COc1cccc(CN(Cc2ccc(F)cc2)CC(O)COc2ccccc2)c1 (configuration not stated) the results were NPYLR7 ag 39, mcGAS inh 76* and hcGAS lum -4.
CCCS(=O)(=O)N1CCN(c2ccc(NC(=O)c3ccccc3F)cn2)CC1 was read as NPYLR7 ag 3, mcGAS inh -4 and hcGAS lum 0.
Screening O=c1c(-c2ccc(O)cc2)coc2cc(O)cc(O)c12 returned NPYLR7 ag 0, mcGAS inh -1 and hcGAS lum -1.
Screening CC(C)NCC(O)c1ccc(O)c(O)c1 (configuration not stated) returned NPYLR7 ag 15, mcGAS inh -4 and hcGAS lum -1.
`Cc1ccc2c(=O)c3ccccc3n(CCCN)c2c1C` gave NPYLR7 ag -2 and hcGAS lum 71*.
Screening CN1C(=CC(=O)C(F)(F)F)Sc2ccccc21 returned NPYLR7 ag 3, mcGAS inh -6 and hcGAS lum -10.
`Cc1ccc(/C=C2\SC(=S)N(CCC(=O)O)C2=O)cc1` gave NPYLR7 ag -3, mcGAS inh -1 and hcGAS lum 4.
NC(=O)NN=Cc1ccc(C2C=CCC2)s1 (configuration not stated) was read as NPYLR7 ag -3 and hcGAS lum -6.
CCC(C)NC(=O)C1CCN(S(=O)(=O)c2ccc3c(c2)CCCC3)CC1 (configuration not stated) was read as NPYLR7 ag 6 and hcGAS lum -6.
For CS(=O)(=O)CC(=O)N(Cc1ccccc1)CC1CCC1 the results were NPYLR7 ag 15 and hcGAS lum -6.
For COc1ccc(/C=C2\SC(=S)N(c3ccc(C(=O)O)cc3)C2=O)cc1OC the results were NPYLR7 ag -4, mcGAS inh -7 and hcGAS lum 5.
c1cc(-c2nc(CCNC3CCSC3)cs2)ccn1 (configuration not stated) was read as NPYLR7 ag 5, mcGAS inh -7 and hcGAS lum -5.
For Cc1ccc(-c2cccc3c2OC(CNC(=O)CSc2ncccn2)C3)nc1 (configuration not stated) the results were NPYLR7 ag 4 and hcGAS lum -2.
`O=C1/C(=C/c2cccc(Cl)c2)Oc2c1ccc(O)c2CN1CCN(CCO)CC1` gave NPYLR7 ag 50*, mcGAS inh 12 and hcGAS lum 15.
For N#Cc1ccccc1OCC(=O)Nc1cc(Cl)ccc1OCC(F)(F)F the results were NPYLR7 ag 5, mcGAS inh -13 and hcGAS lum -3.
For O=C(Cn1cnc(-c2ccccc2)cc1=O)NC(c1ccccc1)c1ccccc1 the results were NPYLR7 ag 13 and hcGAS lum -5.
Screening CS(=O)(=O)c1ccc(-c2cccc3c2OC(CNC(=O)c2cc[n+]([O-])cc2)C3)cc1 (configuration not stated) returned NPYLR7 ag 76*, mcGAS inh -10 and hcGAS lum -6.
For FC(F)(F)c1ccc(-c2nc3ccc(Cl)cn3c2NCc2ccccc2)cc1 the results were NPYLR7 ag 47*, mcGAS inh -8 and hcGAS lum -7.
For COc1ccc(-c2coc3cc(O)ccc3c2=O)c(OC)c1O the results were NPYLR7 ag -4, mcGAS inh -2 and hcGAS lum -2.
`Cc1cc(O)c(CN2CCN(CCO)CC2)c2c1C(=O)/C(=C/c1cccc(Br)c1)O2` gave NPYLR7 ag 25, mcGAS inh 6 and hcGAS lum -7.
`CCN(CC)c1ccc2cc(C(N)=O)/c(=N\NC(N)=S)oc2c1` gave NPYLR7 ag 130*, mcGAS inh 3 and hcGAS lum -7.
For CCc1nc(Nc2ccc(F)cc2)c2ccc(Cl)cc2n1 the results were NPYLR7 ag 20, mcGAS inh -3 and hcGAS lum -4.
